The text below walks through data of PubChem BioAssay AID1458 (National Center for Advancing Translational Sciences (NCATS), 2008).

Out of some 210,000 compounds screened, about 5,900 (2.8%) were called active. Roughly 5% stayed inconclusive and do not appear here. The call rests on the fitted dose curve; in most records, active means well fitted activation curve with a large enough effect; inconclusive means small, poorly fitted or top-dose-only effect; inactive means no such curve, though single readings can be large or run the other way. What follows is part of a selection rich in actives, with near analogues and random picks from the rest.
Potency means the concentration at half of the fitted maximal effect.

The assay is described as follows: qHTS Assay for Enhancers of SMN2 Splice Variant Expression. Further: nearly all actives have a fitted effect of over 55% in size. On activity change, positive = activation: % of control where 0% means no effect. Conditions: HEK293 SMN2-luciferase splicing reporter, luminescence, 30-36 h; series mostly up to 46.1 µM; activity change, positive = activation: at the top concentration. Put shortly:
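HEK293 cells carry an SMN2 minigene-luciferase reporter in which exon 7 inclusion puts luciferase in frame. Cells were seeded at 2000 cells/well, attached for 10-12 hours, then exposed to compounds for 30-36 hours at 37C before ONE-Glo luminescence.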
A general note: Quantitative high-throughput screening tests each substance at several concentrations.
With `COc1ccc(OC)c(NC(=O)C2CCN(S(=O)(=O)c3ccc(C)cc3)CC2)c1`, the “activity change, positive = activation” value was -5.72% (inactive).
As for `Cc1cc(C)cc(NC(c2nnc(-c3cccc(F)c3)o2)c2ccc(F)cc2Cl)c1` (stereo not drawn), the “activity change, positive = activation” value was -3.55% (inactive).
Still for that read-out and setting: for `O=C(Nc1ccc(OC(F)(F)F)cc1)C1CCCN(S(=O)(=O)c2ccc(Br)s2)C1` (stereo not drawn) the value was -5.28% (inactive); for `NC(=O)c1sc(-c2ccsc2)cc1N`, 14.9% (inactive).
In the case of `Nc1ccccc1N`, the Potency was 11.2 µM (active).
On to `COc1ccc2nc(NC(=O)c3ccc(Br)s3)sc2c1`, for which the Potency is 11.2 µM (active).
Take `COc1ccc(C(=O)n2nc(-c3ccc(Cl)cc3)nc2N)cc1OC`: the Potency was 25.1 µM (active).
Turning to `Cc1ccc2nc(-c3cccc(Br)c3)cc(C(=O)Nn3cnnc3)c2c1`, the Potency is 12.6 µM (active).
For `Cc1nc(SCCOc2ccc(Cl)cc2)[nH]c(=O)c1Cc1ccccc1`, the “activity change, positive = activation” value is 1.8% (inactive).
On to `COc1ccc(S(=O)(=O)NCCc2cc3ccc(C)c(C)c3[nH]c2=O)cc1`, for which the “activity change, positive = activation” value is 4.46% (inactive).
Consider `COc1cc(OC)cc(-c2nc(=S)n3ccsc3n2)c1`, for which the “activity change, positive = activation” value is 3.14% (inactive).
Turning to `CCc1ccc2oc(-c3ccc(N)cc3)nc2c1`, the Potency was 1 µM (active).
Regarding `O=C(Cn1c(=O)n(Cc2ccccc2)c(=O)c2sc3ccccc3c21)Nc1ccccc1F`, the “activity change, positive = activation” value was -17.9% (inactive).
Still for that read-out and setting: the figure for `O=c1[nH]c2cc(Br)ccc2n2cccc12` is 22.8% (inactive); for `Cc1cc(Nc2ccccc2)n(CCC#N)n1` it is -1.03% (inactive).
Take `CC(=O)N1CCc2cc(Br)cc(S(=O)(=O)CCC(=O)NCCc3ccc(Cl)cc3)c21`: the “activity change, positive = activation” value was -6.16% (inactive).
For the compound `O=C(c1cccc(C(=O)N2CCc3ccccc32)n1)N1CCc2ccccc21`, the “activity change, positive = activation” value was -21.8% (inactive).
Same read-out and setting: the figure for `O=C(c1ccc(F)cc1)N1CCCC(c2nc(-c3cccs3)no2)C1` (stereo not drawn) is -20.6% (inactive); for `Cc1cccc(C)c1Nc1nnc(SCC(=O)Nc2sccc2C#N)s1` it is 13.8% (inactive).
Take `O=C(NCCCN1CCN(c2cccc(Cl)c2)CC1)c1nnc(Cc2ccc(F)cc2Cl)o1`: the “activity change, positive = activation” value is -27.3% (inactive).
On the same count and under the same terms, for `C=C1O[C@@](CO)(n2cnc3c(N)ncnc32)[C@H](O)[C@@H]1O` the value was -7.24% (inactive).
The same measure, in the same setting: for `CC(CC(=O)O)C(=O)c1ccc(Cl)c([N+](=O)[O-])c1` (stereo not drawn) the value was 5.72% (inactive); for `CCCCNC(=O)c1cc(-c2ccc(Cl)c(Cl)c2)on1`, 3.08% (inactive); for `S=C(Nc1cccc(Cl)c1)Nc1ccc2cn[nH]c2c1`, 27.5% (inactive).
The same measure, in the same setting: for `CCC(=O)Nc1cccc(NC(=O)c2cccnc2)c1` the value was -15.2% (inactive).
`CC(C)Cc1cc(C(=O)NCCc2ccccc2)no1`: the Potency was 12.6 µM (active).
`Cc1nnc(C)n1/N=C/c1ccc(C(C)C)cc1`: the “activity change, positive = activation” value was -20.6% (inactive).
As to `CCc1ccc(NC(=O)N2CCN(c3ccccc3)CC2)cc1`, the “activity change, positive = activation” value is 1.4% (inactive).
The same measure, in the same setting: for `CCOc1ccc(CNC(=O)C2CCN(c3nnc(-n4cccc4CNc4ccc(C)cc4)s3)CC2)cc1OC` the value was -9.08% (inactive).
On to `CC(=O)c1sc(NC(=O)C2=NN(c3ccccc3)C(=O)CC2)nc1C`, for which the “activity change, positive = activation” value is 7.92% (inactive).
For the compound `CCOC(=O)c1c(C)[nH]c(C2=NNC(=NC(C)COC)SC2)c1C` (stereo not drawn), the Potency is 3.16 µM (active).
With `COc1ccc(-c2nc3c(c4c2C[C@H](c2ccccc2)OC4)CN(S(=O)(=O)c2c(C)noc2C)CC3)c(C)c1`, the activity change, positive = activation is -6.74% [at 9.22 µM] (inactive).
Same read-out and setting: for `CCOC(=O)CSc1nnc(NC(=O)c2cccc(S(=O)(=O)N3CCCCC3)c2)s1` the value was -29.9% (inactive).
For the compound `COc1ccc(/C=N/S(=O)(=O)c2ccccc2)cc1OC`, the “activity change, positive = activation” value is 3.61% (inactive).
The same measure, in the same setting: for `Cn1c(=O)c2c(nc(Oc3ccc(C#N)cc3)n2Cc2ccc(Cl)cc2Cl)n(C)c1=O` the value was -11.5% (inactive).
`CCSc1nnc(NC(=O)Cc2ccccc2OC)s1`: the “activity change, positive = activation” value was -8.87% (inactive).
On the same count and under the same terms, the figure for `COc1ccc(-c2cc(-c3ccc(F)cc3)nc3c2COc2ccccc2-3)cc1` is 0.862% (inactive); for `CCOC(=O)c1ccc(NC(=O)c2csc3c2CCCCC3)cc1` it is -16.6% (inactive).
Same read-out and setting: the figure for `COc1cccc(-c2cc(C(=O)N3CCN(c4ccccc4OC)CC3)no2)c1` is -3.29% (inactive).
Still for that read-out and setting: the figure for `CS(=O)(=O)N(C(=O)NC(=O)NC1CCS(=O)(=O)C1)C1CCCCC1` (stereo not drawn) is -4.22% (inactive); for `Cc1ccc(CNC(=O)CCc2c(C)nc3nc(CNC(=O)OC(C)(C)C)nn3c2C)cc1` it is -8.75% (inactive); for `COc1ccc(-n2c(C)cc(C(=O)CSc3nnc(-c4cccs4)o3)c2C)cc1` it is -65.5% (inactive).
For `CC(=O)Nc1ccc(C(=O)Nc2nc(-c3cc(C)n(Cc4ccccc4)c3C)cs2)cc1`, the “activity change, positive = activation” value was -33.5% (inactive).
As to `CCOc1ccccc1NC(=O)CSc1ncc(S(=O)(=O)c2ccc(C(C)(C)C)cc2)c(=O)[nH]1`, the “activity change, positive = activation” value is 2.47% (inactive).
On to `Cc1cccc2c1-c1sc(C(=O)Nc3ccc(F)cc3F)cc1CO2`, for which the “activity change, positive = activation” value is -7.99% (inactive).
With `CCOc1ccc(C2C(C(=O)Nc3ccc(Cl)cc3)=C(C)Nc3nc(C(F)(F)F)nn32)cc1` (stereo not drawn), the “activity change, positive = activation” value was -4.78% (inactive).
The same measure, in the same setting: the figure for `Cc1cccc(NC(=O)c2cc(N3C(=O)CCC3=O)ccc2Cl)n1` is -9.11% (inactive); for `Cc1cnc(C(=O)OCC(=O)N2CCc3ccccc32)cn1` it is 2.69% (inactive); for `CCN(CC)S(=O)(=O)c1cccc(C(=O)Nc2ccccc2)c1` it is -30.2% (inactive).
As for `Cc1ccc2cc3cc(C(=O)N4CCCCCC4)oc3nc2c1`, the Potency was 5.01 µM (active).
In the case of `Cc1csc2nc(COc3ccc(NC(=O)COc4ccccc4)cc3)cc(=O)n12`, the “activity change, positive = activation” value is -17.9% (inactive).
As to `COc1ccccc1NC(=O)/C=C/C(N)=O`, the “activity change, positive = activation” value was -1.18% (inactive).
The same measure, in the same setting: the figure for `COc1cccc(C(=O)Nc2ccc3oc(-c4ccc5ccccc5c4)nc3c2)c1` is 6.04% (inactive); for `CCOc1ccc2nc(N3CCC(C(=O)Nc4cc(C)ccc4C)CC3)sc2c1` it is 4.51% (inactive).
Take `CCOc1ccc2nc(Nc3nc4ccc(NC(C)=O)cc4s3)sc2c1`: the “activity change, positive = activation” value is -9.63% (inactive).
Consider `Cc1ccc(S(=O)(=O)Nc2nc(C)cc(N/N=C/c3ccc(O)cc3)n2)cc1`, for which the “activity change, positive = activation” value was 8.38% (inactive).
`COCc1nnc(NC(=O)c2ccc3c(c2)OCO3)s1`: the Potency was 14.1 µM (active).
Regarding `Cc1ccc(NC(=O)Nc2sc3nc4n(c(=O)c3c2C)CCC(C)CC4)c(Cl)c1` (stereo not drawn), the “activity change, positive = activation” value is 6.1% (inactive).
On to `CC(C)(C)c1csc(NC2=NS(=O)(=O)c3ccccc32)n1`, for which the Potency is 8.91 µM (active).
In the case of `COc1ccc(CNC(=O)CS(=O)Cc2nc(-c3cccc(C)c3)oc2C)cc1` (stereo not drawn), the “activity change, positive = activation” value is -5.97% (inactive).
For the compound `COc1ccc(/C=N\NC(=O)c2sc(N)nc2C)cc1OC`, the “activity change, positive = activation” value was 29.4% (inactive).
Same read-out and setting: the figure for `Cc1ccc(C(=O)Nc2nc(-c3ccccc3)ns2)cc1` is 25.4% (inactive).
Take `Cc1ccc(NC(=O)c2sccc2C)cc1[N+](=O)[O-]`: the Potency was 14.1 µM (active).
